The values below come from PubChem BioAssay AID2685 (National Center for Advancing Translational Sciences (NCATS), 2010).

About 2,100 (0.66%) of roughly 320,000 compounds were called active. Another 53% or so got no clear call; they are omitted. Calls come from the whole dose curve; as a rule, active = well fitted inhibition curve with a large enough effect in the signal ratio, with a control signal flat (not every such curve was filed as active); inconclusive = small, poorly fitted or top-dose-only effect, or effect the other way, or a change in a side signal; inactive = flat fitted curve, though single readings scatter; the % refers to the signal ratio. The list comes from a sample in which actives are over-represented; it also holds similar structures and randomly drawn compounds.
Potency is the fitted concentration of half-maximal effect.

This assay is described as follows: qHTS Assay for Lipid Storage Modulators in Drosophila S3 Cells.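 For cell number change: cells counted by Cell Tracker Red CMTPX staining in the red channel.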 For lipid storage change, negative = inhibition: % is set by controls: 0 for no effect and ±100 for the full control effect. The conditions noted are these: BODIPY lipid droplet fluorescence, 18-24 h, cells fed with added oleic acid; cell number change: measured here: cell count max response; series mostly up to 46.1 µM. An excerpt:
NIH Molecular Libraries Probe Production Centers Network [MLPCN] NIH Chemical Genomics Center [NCGC] MLPCN Grant: 1 R03 MH085686-01 Assay Submitter (PI): Beller, Mathias; Max-Planck-Institut fur Biophysikalische Chemie NCGC Assay Overview: Storing lipids as a reservoir for energy or the anabolism of elementary metabolites is a common feature of probably all cells and is conserved from bacteria to humans. The universal cellular lipid storage organelle is the so-called lipid storage droplet (LD). Although ubiquitous, LDs share a simple structure composed of a hydrophobic core that harbors the storage lipids, which is shielded by a droplet-specific phospholipid monolayer to which proteins are attached. The current model of LD biogenesis involves an incorporation of the lipid core into the membrane leaflets of the endoplasmic reticulum (ER) followed by a subsequent budding-like maturation of a LD, which ultimately pinches off. Once released, LD volume can increase by localized lipogenesis or fusion of existing droplet. Storage lipids are re-mobilized enzymatically by lipase activity. Lipase regulation in the adipocyte is heavily studied and involves multiple components including catecholamine signaling, the LD-associated proteins Perilipin and comparative gene identification (CGI-58) and at least two lipases named hormone sensitive lipase (HSL) and adipocyte triglyceride lipase (ATGL). LD regulation outside of the adipocyte is poorly understood and only few components are known. However, there is an urgent need to learn more about ectopic fat depots as mislocalized storage of lipids, for example in the liver or muscle, is an eminent health problem associated with insulin resistance or the metabolic syndrome. We developed a laser-scanning cytometer assay to enable 1,536-well screening and combined the results of the small molecules screen with an RNAi database based on lipid storage.
Triacsin C (Sigma-Aldrich T-4540), an inhibitor of long-chain fatty acyl CoA synthetase that blocks synthesis of triglycerides, was used as a positive control for lipid under-storage. A total of 23 nL of compound solution of different concentrations were transferred to the assay plates using a Kalypsys pin tool equipped with a 1,536-pin array containing 10-nL slotted pins (FP1S10, 0.457-mm diameter, 50.8 mm long; V&P Scientific). One microliter of oleic acid (400 uM) was added, and the plate was lidded with stainless steel rubber gasket lined lids containing pinholes. […] Fluorescence was detected by excitation of the fluorophores with a 488-nm laser on an Acumen Explorer (TTP Lab Tech). The total intensity in channel 2 (500-530 nm) reflected lipid droplet accumulation. Cells were detected using channel 3 (575-640 nm) with 5-um width and 100-um depth filters. The ratio of the number of objects in PMT channel 2 over the number of objects in PMT channel 3 was also calculated. Percent activity was computed relative to an internal control (100% inhibited lipid droplet deposition due to the presence of 20 uM Triacsin C), which was added to 32 wells/plate.
Background: qHTS replaces the single test concentration by a dilution series.
As to `COCCN(C(=S)Nc1ccccc1OC)C(C)c1cccs1` (centres undefined), the Potency entry was “inactive” and the cell number change was found to be 10.3%.

As to `Cc1nn(Cc2ccc(Cl)cc2)c(C)c1NC(=O)C(c1ccccc1)c1ccccc1`, the Potency was 23.1 µM (active) and the cell number change amounted to -18.5%.

As for `COc1cccc(CNC(=O)C2CCCN(c3ncnc4c3nc3n4CCCCC3)C2)c1` (centres undefined), the Potency result was “inactive”.

In the case of `COc1cccc2oc3ccc(C#Cc4ccccn4)cc3c(=O)c12`, the Potency is 0.731 µM (active) and the cell number change is -5.09%.

With `COC(=O)CNC(=O)C12CC3(C)CC(C)(CC(C)(C3)C1)C2`, the Potency entry is “inactive” and the cell number change is -2.27%.

`CN(C)C(=O)C(OC(=O)c1ccc2ccccc2n1)c1ccccc1` (centres undefined): the Potency entry is “inactive” and the cell number change was 16.5%.

On to `O=C(Nc1ccc(Oc2ncnc3cc(Cl)ccc23)nc1)Nc1cccc(C(F)(F)F)c1`, for which the Potency entry was “inactive” and the cell number change is -3.74%.

`C(=N\n1cnnc1)/c1ccc2c(c1)OCO2`: the cell number change is 14.5% and the lipid storage change, negative = inhibition is 3.76% [at 9.22 µM] (inactive).

Regarding `Cc1nn(CC(=O)Nc2ccc(S(=O)(=O)N(C)C)cc2)c(C)c1[N+](=O)[O-]`, the Potency result is “inactive” and the cell number change was 9.05%.

As for `Cc1ccc(CSCC(=O)NCc2ccco2)cc1`, the Potency entry is “inactive” and the cell number change came out at 14.7%.

Turning to `Cc1cccc(C(=O)Nc2ccc(C)c(OC(=O)c3cccc(C)c3)c2)c1`, the Potency entry was “inactive” and the cell number change came to -20.4%.

Consider `O=C(CSc1nnc(-c2ccccc2Cl)o1)N1CCCCC1`, for which the Potency entry is “inactive”.

For the molecule `O=C(c1ccco1)N1CCN(S(=O)(=O)c2cccc([N+](=O)[O-])c2)CC1`, the Potency entry was “inactive” and the cell number change stood at -1.91%.

Regarding `CC(=O)c1c(C)nn(C(C)CC(=O)O)c1C` (centres undefined), the Potency entry is “inactive” and the cell number change amounted to -4.59%.

With `CCCCN1C(=O)/C(=C/C=C2/CC(C)(C)CN2C)SC1=S`, the Potency is 9.2 µM (active) and the cell number change was 0.528%.

`c1ccc(-c2cn(C[C@H]3CC[C@@H]([C@@H]4CC[C@H](Cn5cc(-c6ccccn6)nn5)O4)O3)nn2)nc1`: the Potency result is “inactive” and the cell number change was determined as 28.2%.

As for `COC(=O)NNC(=O)c1ccccc1C`, the Potency is 25.9 µM (active) and the cell number change was -4.05%.

Regarding `Cc1ccc(C)c(OCCOCCN2CCOCC2)c1`, the Potency is 7.31 µM (active) and the cell number change was 3.66%.

As to `COc1cc(OC)c2ccc(=O)oc2c1C(CCN1CCCC1)c1ccc(N(C)C)cc1` (centres undefined), the Potency result was “inactive” and the cell number change worked out at 0.759%.

Take `CC(C)Cn1c(CN(C)Cc2ccccc2)nc2c1c(=O)n(C)c(=O)n2C`: the Potency result was “inactive”.

For `O=C(Cn1[nH]c(=O)c2ccccc2c1=O)Nc1cccnc1`, the Potency entry is “inactive” and the cell number change was 7.37%.

`COc1ccc(CN(CC(=O)NCc2ccc(F)cc2)C(=O)CCC(=O)Nc2cc(C)ccn2)cc1`: the Potency is 23.1 µM (active) and the cell number change worked out at 6.52%.

On to `COc1ccc(N(CC(=O)NC2CC3CCC2C3)S(=O)(=O)c2ccc(C)cc2)cc1OC` (centres undefined), for which the Potency result was “inactive” and the cell number change came to 8.82%.

For the molecule `CCN(CC)S(=O)(=O)c1cccc(C(=O)NC2=NCCS2)c1`, the Potency entry was “inactive” and the cell number change was determined as -2.91%.

In the case of `O=C(CCSc1ccccc1)Nc1ccccc1C(=O)N1CCCC1`, the Potency entry was “inactive” and the cell number change stood at -3.09%.

Take `CCCCn1c(SCC(=O)NCc2ccco2)nc2c1c(=O)n(C)c(=O)n2C`: the Potency result is “inactive” and the cell number change worked out at -2.87%.

Turning to `COC(=O)[C@@]1(Cc2ccc(OC)cc2)[C@H]2c3cc(C(=O)N4CCCC4)n(CCSCCO)c3C[C@H]2CN1C(=O)c1ccccc1`, the Potency result is “inactive” and the cell number change is 0.624%.

Regarding `CC(C)(C)c1ccc(S(=O)(=O)/N=C2\C=C(NS(=O)(=O)c3ccccc3)C(=O)c3ccccc32)cc1`, the Potency result was “inactive” and the cell number change was -1.8%.

As for `CCOc1ccc(N=C2NC(=O)/C(=C/C(=O)OC)S2)cc1`, the Potency is 25.9 µM (active).

In the case of `COc1ccc(C(=O)Nc2ccc(S(=O)(=O)N3CCCC3)cc2)c(OC)c1`, the Potency result is “inactive” and the cell number change is 7.48%.

Take `CCOc1cc(/C=C2\COc3ccccc3C2=O)ccc1OCC(=O)N(C)C`: the Potency entry was “inactive” and the cell number change came to -5.65%.

As for `O=C(N=C1N=C2C=CC=CN2Cc2ccccc21)c1ccc(S(=O)(=O)N2CCCC2)cc1`, the Potency entry was “inactive” and the cell number change is 13.8%.

As for `CN(C(=O)CCCN1CCCC1=O)C1CCCN(Cc2ccccc2F)C1` (centres undefined), the Potency entry was “inactive” and the cell number change is 6.08%.

For the molecule `C=CCn1c(SCC(=O)NCc2ccc3c(c2)OCO3)nnc1C1CCCCC1`, the Potency result was “inactive” and the cell number change was -24%.

`O=C(Cc1ccc(F)cc1)N1CCN(c2ccc([N+](=O)[O-])cc2)CC1`: the Potency result is “inactive” and the cell number change came out at 11.6%.

`CC(C)C(=O)N=c1sc2cccc(F)c2n1C`: the Potency result was “inactive” and the cell number change turned out to be 19.6%.

Consider `O=C(O)CSc1nc2sc3c(c2c(=O)n1-c1ccccc1)CCC3`, for which the Potency entry was “inactive” and the cell number change was 10.3%.

With `COc1ccc(NC(=O)c2ccc3c(c2)n(C)c(=O)n3C)cc1`, the Potency entry was “inactive” and the cell number change was -1.07%.

On to `Cc1ccc(OCC(=O)N2CCCC(CO)(CCOc3ccccc3)C2)cc1` (centres undefined), for which the Potency was 14.6 µM (active) and the cell number change came out at 13.9%.

As for `O=C(COC(=O)c1ccc(S(=O)(=O)NCc2ccco2)cc1)NCC1CCCCC1`, the Potency is 25.9 µM (active) and the cell number change was -12.1%.

Turning to `CCC(=O)Nc1nnc(SCCOC)s1`, the Potency result is “inactive”.

As to `CC(C)N(Cc1nc(-c2ccccc2)no1)C(=O)C(C)(C)C`, the Potency entry was “inactive”.

`CCOC(=O)C1=C(C)NC2=C(C(=O)c3ccccc32)C1c1ccc([N+](=O)[O-])o1` (centres undefined): the Potency result was “inactive” and the cell number change was 12.6%.

For the molecule `Nc1ccc(C(=O)OCCCc2nc3cc4ccccc4cc3[nH]2)cc1`, the Potency was 25.9 µM (active) and the cell number change worked out at -15.5%.

Take `CCCOc1ccc(S(=O)(=O)NNC(=O)c2cc3ccccc3o2)cc1`: the Potency entry was “inactive” and the cell number change is -21.5%.

`O=C(O)c1ccc(COc2ccc([N+](=O)[O-])cc2)o1`: the Potency entry was “inactive”.

Take `O=C(c1cc(-c2ccc3c(c2)OCO3)on1)N1CCN(c2ccc(F)cc2)CC1`: the Potency result was “inactive” and the cell number change stood at 27.5%.

For the molecule `CCOc1ccc(S(=O)(=O)NCCc2cn3ccccc3n2)cc1`, the Potency result was “inactive” and the cell number change came to 6.49%.

On to `O=C(O)c1cc(N=Nc2c(O)ccc3ccccc23)cc(C(=O)O)c1`, for which the Potency result is “inactive” and the cell number change amounted to 0.308%.

`Cc1cc(C)c(OCC(=O)Nc2ccc3c(c2)OCO3)cc1C`: the Potency entry was “inactive”.

For `Cc1ccc(C(=O)NCC(c2ccco2)N2CCCCC2)s1` (centres undefined), the Potency entry is “inactive” and the cell number change worked out at 20.8%.

On to `COc1ccc(Cl)cc1NC(=O)CCNC(=O)OCc1ccccc1`, for which the Potency is 7.31 µM (active) and the cell number change was -13.6%.

For `CCc1ccc(NC(=O)Cn2c(=O)n(CCC(=O)NC3CCN(Cc4ccccc4)CC3)c(=O)c3ccccc32)cc1`, the Potency entry was “inactive” and the cell number change came out at 3.79%.

Regarding `COc1ccc2c(=O)c3ccccc3oc2c1`, the Potency entry was “inactive” and the cell number change worked out at -11.6%.

Consider `COc1ccc(-c2nc(CN3CCC(C(=O)NCC4CCCO4)CC3)c(C)o2)cc1OC` (centres undefined), for which the Potency entry was “inactive”.

With `CCCN(CC1CC1)C(=O)COC(=O)c1oc2ccc(OCC)cc2c1C`, the Potency is 4.61 µM (active) and the cell number change is 2.78%.

Consider `S=C1NCCOCCOCCOCCNC(=S)N2CCOCCOCCN1CCOCCOCC2`, for which the Potency entry is “inactive” and the cell number change was -2.24%.

As to `CCC1CN(C(=O)N2CCC(C(=O)NCCc3ccc(OC)c(OC)c3)CC2)c2ccccc2O1` (centres undefined), the Potency result is “inactive” and the cell number change turned out to be 5.9%.

Turning to `Cc1cc(C)c(Nc2ncnc(N)n2)c(C)c1`, the Potency entry is “inactive” and the cell number change is -1.29%.

For the molecule `CC(C(=O)N1CCc2ccccc21)N1CCN(Cc2ccc(Cl)cc2)CC1` (centres undefined), the Potency result is “inactive” and the cell number change worked out at -3.17%.

For `CC(=O)Nc1cccc(-c2nc3ccccc3o2)c1`, the Potency entry was “inactive”.

`CC(C)c1ccc(/C=C2\SC(=O)N(CC(=O)NC3CCS(=O)(=O)C3)C2=O)cc1` (centres undefined): the Potency is 2.59 µM (active) and the cell number change was -27.6%.
